Among all 5,500 compounds or so, about 2,000 (36%) were called active. Another 18% or so got no clear call; they are omitted. Rule as the data show it: active = normalized growth mostly below about 0.91 (no sharp cut-off); inconclusive = no clear call, values can overlap the other calls; inactive = mostly above about 0.92. The list shows a part of the results.
Experiment: chemical genetic growth profiling, strain panel (AID 1159580);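 also: tested at 20 µM; growth read once vehicle control cultures reached saturation at 30 °C; 1 = growth at the plate median or of vehicle wells; lower values mean less growth of the strain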
Conditions: growth OD

Measured: normalized growth

CC1NC(=O)NC1=O (stereo unspecified)
inactive: S. cerevisiae deletion strains, locus YAL013W, strain DEP1, stronger effect = lower value 0.968 | S. cerevisiae deletion strains, locus YBR021W, strain FUR4, stronger effect = lower value 1.01 | S. cerevisiae deletion strains, locus YBR229C, strain ROT2, stronger effect = lower value 0.996 | S. cerevisiae deletion strains, locus YCL029C, strain bik1, stronger effect = lower value 1.01 | S. cerevisiae deletion strains, locus YDL035C, strain GPR1, stronger effect = lower value 0.987 | S. cerevisiae deletion strains, locus YDL074C, strain BRE1, stronger effect = lower value 1 | S. cerevisiae deletion strains, locus YDL101C, strain DUN1, stronger effect = lower value 1 | S. cerevisiae deletion strains, locus YDL134C, strain PPH21, stronger effect = lower value 1.01 | S. cerevisiae deletion strains, locus YDL185W, strain tfp1, stronger effect = lower value 1.01 | S. cerevisiae deletion strains, locus YDL192W, strain arf1, stronger effect = lower value 1.01 | S. cerevisiae deletion strains, locus YDR101C, strain arx1, stronger effect = lower value 1 | S. cerevisiae deletion strains, locus YDR150W, strain NUM1, stronger effect = lower value 1.02 | S. cerevisiae deletion strains, locus YDR162C, strain NBP2, stronger effect = lower value 1 | S. cerevisiae deletion strains, locus YDR318W, strain mcm21, stronger effect = lower value 1.02 | S. cerevisiae deletion strains, locus YDR388W, stronger effect = lower value 1.01 | S. cerevisiae deletion strains, locus YDR502C, strain sam2, stronger effect = lower value 1.01 | S. cerevisiae deletion strains, locus YEL061C, strain CIN8, stronger effect = lower value 0.997 | S. cerevisiae deletion strains, locus YER110C, stronger effect = lower value 1.01 | S. cerevisiae deletion strains, locus YER155C, strain BEM2, stronger effect = lower value 0.995 | S. cerevisiae deletion strains, locus YER167W, strain BCK2, stronger effect = lower value 0.998 | S. cerevisiae deletion strains, locus YGL078C, strain dbp3, stronger effect = lower value 1.01 | S. cerevisiae deletion strains, locus YGL086W, strain mad1, stronger effect = lower value 1.02 | S. cerevisiae deletion strains, locus YGL248W, strain PDE1, stronger effect = lower value 1.01 | S. cerevisiae deletion strains, locus YGR078C, strain PAC10, stronger effect = lower value 1.01 | S. cerevisiae deletion strains, locus YGR135W, strain pre9, stronger effect = lower value 1.01 | S. cerevisiae deletion strains, locus YGR229C, strain SMI1, stronger effect = lower value 0.986 | S. cerevisiae deletion strains, locus YGR252W, strain gcn5, stronger effect = lower value 1.02 | S. cerevisiae deletion strains, locus YHR030C, strain SLT2, stronger effect = lower value 1 | S. cerevisiae deletion strains, locus YHR079C, strain IRE1 (second series), stronger effect = lower value 1 | S. cerevisiae deletion strains, locus YHR094C, strain hxt1, stronger effect = lower value 1.01 | S. cerevisiae deletion strains, locus YHR129C, strain ARP1, stronger effect = lower value 0.999 | S. cerevisiae deletion strains, locus YHR200W, strain rpn10, stronger effect = lower value 1.01 | S. cerevisiae deletion strains, locus YIL066C, strain RNR3, stronger effect = lower value 0.99 | S. cerevisiae deletion strains, locus YIL073C, strain SPO22, stronger effect = lower value 1.07 | S. cerevisiae deletion strains, locus YIL125W, strain kgd1, stronger effect = lower value 1.02 | S. cerevisiae deletion strains, locus YIR030C, strain dcg1, stronger effect = lower value 1 | S. cerevisiae deletion strains, locus YJL095W, strain BCK1, stronger effect = lower value 0.986 | S. cerevisiae deletion strains, locus YJL134W, strain LCB3, stronger effect = lower value 0.994 | S. cerevisiae deletion strains, locus YJL168C, strain set2, stronger effect = lower value 1 | S. cerevisiae deletion strains, locus YJL187C, strain SWE1 (second series), stronger effect = lower value 0.999 | S. cerevisiae deletion strains, locus YJR043C, strain POL32, stronger effect = lower value 1.01 | S. cerevisiae deletion strains, locus YJR075W, strain HOC1, stronger effect = lower value 0.993 | S. cerevisiae deletion strains, locus YKL009W, strain mrt4, stronger effect = lower value 1.03 | S. cerevisiae deletion strains, locus YKL068W, stronger effect = lower value 1.01 | S. cerevisiae deletion strains, locus YKL085W, strain MDH1 (second series), stronger effect = lower value 1 | S. cerevisiae deletion strains, locus YKL085W, strain MDH1, stronger effect = lower value 1 | S. cerevisiae deletion strains, locus YKL190W, strain CNB1, stronger effect = lower value 1 | S. cerevisiae deletion strains, locus YKR001C, strain vps1, stronger effect = lower value 1.02 | S. cerevisiae deletion strains, locus YLR039C, strain RIC1, stronger effect = lower value 1.02 | S. cerevisiae deletion strains, locus YLR058C, strain SHM2, stronger effect = lower value 1 | S. cerevisiae deletion strains, locus YLR102C, strain apc9, stronger effect = lower value 1.01 | S. cerevisiae deletion strains, locus YLR262C, strain YPT6, stronger effect = lower value 1.02 | S. cerevisiae deletion strains, locus YLR268W, strain sec22, stronger effect = lower value 1 | S. cerevisiae deletion strains, locus YLR330W, strain CHS5, stronger effect = lower value 1 | S. cerevisiae deletion strains, locus YLR342W, strain FKS1 (second series), stronger effect = lower value 1 | S. cerevisiae deletion strains, locus YLR371W, strain rom2, stronger effect = lower value 1.01 | S. cerevisiae deletion strains, locus YLR418C, strain cdc73, stronger effect = lower value 1.01 | S. cerevisiae deletion strains, locus YML016C, strain PPZ1, stronger effect = lower value 1 | S. cerevisiae deletion strains, locus YML032C, strain rad52, stronger effect = lower value 1.02 | S. cerevisiae deletion strains, locus YML124C, strain tub3, stronger effect = lower value 1.01 | S. cerevisiae deletion strains, locus YMR078C, strain ctf18, stronger effect = lower value 1.01 | S. cerevisiae deletion strains, locus YMR223W, strain ubp8, stronger effect = lower value 1.01 | S. cerevisiae deletion strains, locus YMR263W, strain SAP30, stronger effect = lower value 0.994 | S. cerevisiae deletion strains, locus YMR307W, strain GAS1, stronger effect = lower value 0.983 | S. cerevisiae deletion strains, locus YNL067W, strain RPL9B, stronger effect = lower value 1 | S. cerevisiae deletion strains, locus YNL128W, strain TEP1, stronger effect = lower value 0.975 | S. cerevisiae deletion strains, locus YNL153C, strain GIM3, stronger effect = lower value 1.01 | S. cerevisiae deletion strains, locus YNL233W, strain BNI4, stronger effect = lower value 1 | S. cerevisiae deletion strains, locus YNL250W, strain rad50, stronger effect = lower value 1.01 | S. cerevisiae deletion strains, locus YNL271C, strain bni1, stronger effect = lower value 1 | S. cerevisiae deletion strains, locus YNL298W, strain CLA4, stronger effect = lower value 1.02 | S. cerevisiae deletion strains, locus YNL307C, strain MCK1, stronger effect = lower value 1.02 | S. cerevisiae deletion strains, locus YNL322C, strain KRE1, stronger effect = lower value 0.991 | S. cerevisiae deletion strains, locus YNR052C, strain pop2, stronger effect = lower value 1 | S. cerevisiae deletion strains, locus YOL006C, strain TOP1, stronger effect = lower value 1 | S. cerevisiae deletion strains, locus YOL012C, strain htz1 0.89 | S. cerevisiae deletion strains, locus YOL147C, strain pex11, stronger effect = lower value 1.02 | S. cerevisiae deletion strains, locus YOR061W, strain CKA2, stronger effect = lower value 0.998 | S. cerevisiae deletion strains, locus YOR069W, strain VPS5, stronger effect = lower value 0.998 | S. cerevisiae deletion strains, locus YOR136W, strain idh2, stronger effect = lower value 1.02 | S. cerevisiae deletion strains, locus YOR144C, strain elg1, stronger effect = lower value 1.01 | S. cerevisiae deletion strains, locus YOR184W, strain ser1, stronger effect = lower value 1.03 | S. cerevisiae deletion strains, locus YOR316C, strain cot1, stronger effect = lower value 1 | S. cerevisiae deletion strains, locus YPL055C, strain LGE1, stronger effect = lower value 0.986 | S. cerevisiae deletion strains, locus YPL241C, strain CIN2, stronger effect = lower value 1 | S. cerevisiae deletion strains, locus YPR119W, strain clb2, stronger effect = lower value 1.01 | S. cerevisiae deletion strains, locus YPR141C, strain kar3, stronger effect = lower value 1.01 | S. cerevisiae deletion strains, locus YPR163C, strain tif3, stronger effect = lower value 1.02 | S. cerevisiae deletion strains, locus YPR167C, strain met16, stronger effect = lower value 1.01 | S. cerevisiae deletion strains, strain wtn01, stronger effect = lower value 1.01 | S. cerevisiae strains, strain wild type, stronger effect = lower value 0.98
